Screening data (PubChem)
SENP7 inh = SENP7 protease inhibition; actives 1.5% (n = 330,000); recombinant SENP7, Z-RLRGG-aminoluciferin luminescence, 40 min; inhibition, % at 5 µM; Q9BQF6; AID 434973;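 active means inhibition above about 50% at the single test dose, limit read from the data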;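 further: plate controls were DMSO with enzyme for no effect and no enzyme buffer wells for full effect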
Target sequence (Q9BQF6 706-1050 limits assumed): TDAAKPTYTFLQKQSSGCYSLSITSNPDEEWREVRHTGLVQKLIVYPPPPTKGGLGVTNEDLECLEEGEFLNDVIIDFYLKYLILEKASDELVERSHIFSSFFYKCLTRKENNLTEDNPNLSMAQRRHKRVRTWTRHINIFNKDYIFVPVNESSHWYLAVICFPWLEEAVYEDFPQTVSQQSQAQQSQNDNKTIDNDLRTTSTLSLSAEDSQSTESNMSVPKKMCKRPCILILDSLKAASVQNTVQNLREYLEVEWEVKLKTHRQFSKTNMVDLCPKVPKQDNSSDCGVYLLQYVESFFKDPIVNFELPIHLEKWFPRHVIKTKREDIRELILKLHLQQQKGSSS
SENP6 block = inhibitors of human SENP6 protease. Q9GZR1. Recombinant SENP6 catalytic domain, aminoluciferin luminescence. inhibition, % at 10 µM. actives 1.8% (n = 330,000);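 active means inhibition above about 50% at the single tested dose, limit read from the data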;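 further: plate controls were DMSO wells with enzyme for no effect and DMSO wells lacking enzyme for full effect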
SENP8 block-1 = blocks the human protease SENP8 | Q96LD8 | purified SENP8, Z-RLRGG-aminoluciferin cleavage, luminescence | inhibition, % at 10 µM | actives 1.2% (n = 330,000) | AID 2540; in the data active means inhibition above about 50%
Target sequence (Q96LD8 whole entry, looked up): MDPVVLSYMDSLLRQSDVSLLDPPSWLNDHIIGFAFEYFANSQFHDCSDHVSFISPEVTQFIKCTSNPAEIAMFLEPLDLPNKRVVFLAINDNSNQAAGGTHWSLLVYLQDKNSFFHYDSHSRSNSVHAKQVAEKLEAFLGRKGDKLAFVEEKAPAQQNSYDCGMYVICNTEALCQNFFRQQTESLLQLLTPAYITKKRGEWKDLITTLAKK
SENP8 block-2 = SENP8 (human) protease inhibition; Q96LD8; recombinant SENP8, Nedd8 substrate fluorescence; inhibition, % at 20 µM; actives 0.64% (n = 360,000); AID 602440; in the data active means inhibition mostly above about 40%, no sharp cut-off; inactive means mostly below about 27%
PPC-1+TRAIL kill = compounds killing PPC-1 cancer cells with TRAIL present (potentiator screen, no TRAIL-free arm); PPC-1 cells + TRAIL, ATPLite viability luminescence; cell killing (% activity), % at 4 µM or 5 µM; actives 0.41% (n = 220,000); AID 1443;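 active means cell killing above 50% in the first pass at 4 µM, then a duplicate retest at 5 µM averaging 50% or more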;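 further: plate controls were cells with TRAIL plus DMSO for no effect and medium-only wells lacking cells for full effect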
C8 TRAIL sens = sensitizes caspase-8 expressing cells to TRAIL. NB7+C8 cells + TRAIL, ATPlite viability luminescence. actives 1% (n = 360,000). inhibition (viability loss, TRAIL sensitization), % at 10 µM;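 active means compounds causing at least 50% loss of cell viability in the single-dose screen, relative to plate controls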
PPC-1 tox = PPC-1 cell cytotoxicity; PPC-1 viability, ATPlite luminescence, overnight; shares compounds with PPC-1+TRAIL kill; cytotoxicity, % at 5 µM; actives 50% (n = 1,200); AID 1447;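 active means reconfirmed compounds whose average cytotoxicity reaches 50% or more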;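 further: 0% = DMSO-treated cells and 100% = wells holding medium but no cells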
Numbers without * were called inactive; i = inactive; nt = no result shown. A selection: hits, their analogues and other compounds. The true share with any hit is near 3%.

SMILES | SENP7 inh | SENP6 block | SENP8 block-1 | SENP8 block-2 | PPC-1+TRAIL kill | C8 TRAIL sens | PPC-1 tox
O=Cc1ccc(-c2c(-c3ccccc3)oc3c2C(OCCCCO)CCC3)o1 (stereo not given) | nt | nt | nt | -379 | nt | -1 | nt
Cc1cc(=O)n2nc(N3CCCC(C(=O)N4CCN(c5ccccc5)CC4)C3)sc2n1 (stereo not given) | 8 | -7 | -2 | 29 | 1 | 8 | 31
C=C1C(=O)O[C@@H]2C[C@@H](C)[C@@H]3C=CC(=O)[C@@]3(C)[C@@H](OC(C)=O)[C@H]12 | -8 | 4 | 13 | nt | 62* | nt | 52*
O=C(CN1C(=O)c2ccccc2S1(=O)=O)c1ccc2c(c1)OCCCO2 | -6 | -2 | 18 | 17 | 86* | 91* | 86*
O=[N+]([O-])c1ccc2nc(-c3cccnc3)[nH]c2c1 | 7 | 42 | 24 | 9 | nt | -19 | nt
Cn1cc(C(=O)N/N=C/c2c(O)ccc3ccccc23)ccc1=O | 0 | 16 | -1 | -31 | 32 | 29 | 25
COc1ccc(CNC(=O)c2cc3c(s2)CN(Cc2ccccc2)C3)cc1 | -3 | -11 | -4 | -114 | 8 | -6 | nt
O=C1C(=O)c2ccc(-c3ccccc3)cc2-c2ccccc21 | 91* | 89* | 58* | 100* | 97* | 93* | 97*
O=[N+]([O-])c1ccc(S(=O)(=O)Nc2ccc(-c3ccc(N4CCOCC4)nn3)cc2)cc1 | 3 | 0 | -4 | 15 | nt | 11 | nt
CCOc1cccc(/C=C/c2cc(C(=O)O)c3ccccc3n2)c1OC | -4 | 1 | 0 | -430 | 71* | 76* | 69*
Cc1cc(-c2ccccc2)nc(N/N=C/c2ccc(O)cc2)n1 | 3 | -1 | 0 | -8 | nt | 77* | nt
C[C@H](NC(=O)[C@@H]1CCCN1C(=O)[C@@H]1CCCN1C(=O)OC(C)(C)C)c1ccccc1 | nt | nt | nt | 6 | nt | -5 | nt
O=C(COC(=O)c1cc(S(=O)(=O)N2CCOCC2)ccc1Cl)NCc1ccc2c(c1)OCO2 | 5 | 2 | 4 | 1 | nt | 0 | nt
Cc1ccc(NC(=O)NNC(=O)C2CC(c3cccs3)=NO2)cc1 (stereo not given) | -7 | -11 | -3 | 0 | nt | -1 | nt
CCN(CC)CCNC(=O)c1ccc2c(c1NCCO)C(=O)c1ccccc1C2=O | 37 | 37 | 24 | 88* | 33 | 95* | 27
Cn1c(-c2ncc(F)cc2F)cc2onc(-c3c(F)cccc3Cl)c2c1=O | 9 | -7 | 7 | -30 | nt | 7 | nt
O=C(CCNc1ccc(F)cc1)c1ccco1 | 6 | -2 | 0 | 3 | 9 | 19 | 2
Cc1ccc2nc(N3C(=O)C(O)=C(C(=O)c4cc5ccccc5o4)C3c3cccs3)sc2c1 (stereo not given) | 78* | 88* | 68* | -85 | 23 | 16 | nt
Cc1[nH][nH]c(=O)c1C(c1ccc(O)c(Br)c1)c1c(C)[nH][nH]c1=O | -8 | 12 | -7 | 12 | nt | 3 | nt
C[C@@H]1CCCCO[C@@H](CN(C)S(=O)(=O)c2cn(C)cn2)[C@@H](C)CN([C@H](C)CO)C(=O)c2cc(NC(=O)Nc3ccc(C(F)(F)F)cc3)ccc2O1 | nt | nt | nt | 2 | nt | -4 | nt
CCOC(=O)N1CCN(CC(=O)N2CCC(C(N)=O)CC2)CC1 | -4 | 12 | -2 | 12 | 13 | 2 | nt
CCOC(=O)c1cccc(C(=O)Nc2nc3ccc(OC)cc3s2)n1 | -15 | -28 | -18 | -56 | 68* | 82* | 67*
CCCn1c(NC(=O)C2CCN(S(=O)(=O)c3cccs3)CC2)nc2ccccc21 | 1 | 0 | 4 | 9 | 11 | 34 | 10
COC(=O)c1ccc2c(c1)C(C)(C)C(/C=C/c1ccc(O)cc1)=[N+]2C | 9 | 8 | 2 | -274 | 34 | 52* | nt
CN1C(=O)/C(=C2\SC(=S)N(CCCCCC(=O)O)C2=O)c2ccccc21 | -6 | 0 | -2 | 16 | 12 | -7 | nt
SMILES | SENP7 inh | SENP6 block | SENP8 block-1 | SENP8 block-2 | PPC-1+TRAIL kill | C8 TRAIL sens | PPC-1 tox
O=c1c2ccccc2cnn1-c1nc2ccccc2[nH]1 | nt | nt | nt | -372 | 94* | 94* | 94*
CC(C)Cn1c(SCC(=O)NCc2ccc(Cl)cc2)nnc1-c1cccc(S(=O)(=O)N2CCOCC2)c1 | 5 | 14 | 3 | 12 | 0 | -1 | 1
Cc1c(Cl)ccc2c(C(=O)O)cc(-c3ccccc3)nc12 | 7 | -5 | -2 | 16 | 16 | 35 | 23
NC(=O)NC[C@@H]1CC[C@@H](Cc2ccc(-c3ccccc3)cc2)O1 | 14 | nt | nt | 1 | nt | -4 | nt
O=C(NCc1cccnc1)C1CCCN(S(=O)(=O)c2ccccc2)C1 (stereo not given) | 1 | -13 | -2 | 18 | 7 | 16 | 9
Cc1nc(N)nc(N)c1/C=C/C(C)(C)c1ccc(Cl)cc1 | nt | nt | nt | 13 | 51* | 76* | 48
O=C(N/N=C/c1ccc2nccnc2c1)c1ccccc1O | 12 | 36 | 2 | nt | 63* | nt | 63*
CCOC(=O)c1ccc(OCc2nc(-c3cccs3)no2)cc1 | 4 | 35 | 19 | 17 | 8 | 25 | nt
CCOc1ccc(NC(=O)Nc2cccc(C(=O)O)c2)cc1 | 99* | 99* | 97* | -5 | 73* | 83* | 65*
O=C(O)CCC(=O)Nc1ccc(F)cc1 | 9 | -3 | 8 | 16 | -11 | 11 | -12
O=C(CSc1nnc(-c2ccccc2)o1)Nc1ccccc1F | -2 | 1 | -8 | 6 | 45 | 59* | 51*
CN1CCN(Cc2oc(CO)cc(=O)c2O)CC1 | -3 | -6 | -9 | 14 | -3 | -3 | nt
Cc1ccccc1NS(=O)(=O)c1cccc2nonc12 | 7 | -13 | 2 | 10 | nt | -14 | nt
CC(=O)Nc1ccc(-c2csc(NC(=O)C3=COCCO3)n2)cc1 | -3 | -1 | -11 | -39 | nt | 1 | nt
COC(=O)Cn1c(O)c(N=NC(=O)c2ccc3c(c2)OCO3)c2ccccc21 | -12 | -14 | -14 | 7 | 29 | 61* | 37
C#CCn1cc2c(c1-c1ccccc1)c(=O)n(C)c(=O)n2C | nt | nt | nt | -408 | nt | 11 | nt
NS(=O)(=O)c1cccc(NC(=S)NCc2ccc3c(c2)OCO3)c1 | -2 | -3 | -11 | 22 | 9 | -5 | 0
Cc1cccc2nc(CSc3ccccc3N)cn12 | -4 | 14 | -6 | 10 | nt | 16 | nt
C/C(=N\N1C(=O)c2ccccc2NC1c1ccccc1)c1ccccc1O (stereo not given) | -15 | -27 | -11 | 4 | 48 | 70* | 42
Cc1nc(C)n(C(C)CNC(=O)c2ccco2)n1 (stereo not given) | -10 | 0 | -2 | 14 | nt | 1 | nt
CCCCCCCCC[n+]1cccc2c3ccccc3ccc21 | 10 | -16 | -12 | -477 | 30 | 62* | 32
